{
  "source": "PubChem BioAssay (NCATS)",
  "note": "Inconclusive results are not listed. Active and inactive are the calls of the source. Calls come from the whole dose curve; as a rule, active = well fitted curve in the direction sought with a large enough effect; inconclusive = small, poorly fitted or top-dose-only effect, or another doubt; inactive = no such curve, though single readings can be large; an effect the other way counts as inactive or inconclusive. Where a SMILES comes first, the peptide text is derived from it. Bridges are numbered along the chain shown (N, C = ends). [ ]: non-standard residue; d: D form. NMeY = CN[CH](Cc1ccc(O)cc1)C(=O)O",
  "data": [
    {"experiment": "P-glycoprotein substrates identified in KB-3-1 adenocarcinoma cell line, qHTS therapeutic library screen (AID 1346986); note: nearly all actives have a fitted effect of over 60% in size", "conditions": "KB-3-1 parental cells viability, CellTiter-Glo, 72 h; series mostly up to 44.5 µM; activity change, negative = cytotoxicity: at the top concentration", "method_in_brief": "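In 1536-well format, 500 cells/well received pinned compound titrations and were incubated 72 h, 5% CO2. Viability was read by CellTiter-Glo; cytotoxic if AC50 < 10 uM and efficacy >50%.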", "values": [
      {"smiles": "O=c1[nH]ccc2cc(OC3CCNCC3)ccc12", "outcome": "inactive"},
      {"smiles": "C=C1[C@H](OC(C)=O)[C@H]2[C@@H](OC(C)=O)[C@](C)(OC(C)=O)C[C@]2(OC(C)=O)C(=O)[C@H](C)/C=C/C(C)(C)C(=O)[C@H](OC(=O)C(C)CC)[C@H]1OC(C)=O", "note": "(stereo partly drawn)", "outcome": "inactive [at 17.4 µM]"},
      {"smiles": "COc1cc(C(=O)OC[C@@]2(O)CO[C@@H](O[C@H]3[C@H](Oc4ccc(C(=O)O)cc4OC)O[C@H](CO)[C@@H](O)[C@@H]3O)[C@@H]2O)ccc1O", "outcome": "inactive [at 17.4 µM]"},
      {"smiles": "O=C1NC(Cc2c[nH]c3ccccc23)C(=O)NC1Cc1cnc[nH]1", "note": "(stereo not drawn)", "outcome": "inactive"}
    ]},
    {"experiment": "P-glycoprotein substrates identified in KB-8-5-11 adenocarcinoma cell line, qHTS therapeutic library screen (AID 1346987); note: nearly all actives have a fitted effect of over 65% in size; note: potency is the fitted concentration of half-maximal effect; for activity change, negative = cytotoxicity: % is set by controls: 0 for no effect and ±100 for the full control effect", "conditions": "KB-8-5-11 (P-gp overexpressing) viability, CellTiter-Glo, 72 h; series mostly up to 44.5 µM; activity change, negative = cytotoxicity: at the top concentration", "method_in_brief": "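Luminescence from CellTiter-Glo, read 5 min after addition, quantified survival of KB-8-5-11 (P-gp-overexpressing) cells exposed to compounds for 72 h. AC50 was derived from concentration-response curves.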", "values": [
      {"smiles": "C/C(=C/CO)CC[C@@H]1[C@@](C)(O)CCC2C(C)(C)CCC[C@]21C", "note": "(stereo partly drawn)", "activity change, negative = cytotoxicity": "-7.26% (inactive)"},
      {"smiles": "O=c1[nH]ccc2cc(OC3CCNCC3)ccc12", "outcome": "inactive"},
      {"smiles": "O=C(CC(c1ccccc1)c1ccccc1)N1CCN(C(c2ccccc2)c2ccccc2)CC1", "Potency": "16.4 µM (active)"},
      {"smiles": "C[C@H](C/C=C/C(C)(C)O)[C@H]1CC[C@@]2(C)[C@@H]3[C@@H](O[C@@H]4O[C@H](CO)[C@@H](O)[C@H](O)[C@H]4O)C=C4C(CC[C@H](O)C4(C)C)[C@]3(C=O)CC[C@]12C", "note": "(stereo partly drawn)", "activity change, negative = cytotoxicity": "9.56% [at 17.3 µM] (inactive)"},
      {"smiles": "O=C(O[C@H]1[C@@H]2C[C@@H]3OC[C@](O)([C@@H]1Cl)[C@H]2C(O[C@@H]1O[C@H](CO)[C@@H](O)[C@H](O)[C@H]1O)O3)c1ccc(O)c(O)c1", "note": "(stereo partly drawn)", "outcome": "inactive [at 17.3 µM]"},
      {"smiles": "C[C@@H]1O[C@@H](O[C@H]2[C@H](O)[C@@H](O)[C@H](OC[C@H]3O[C@@H](OC(=O)[C@]45CCC(C)(C)C[C@H]4C4=CCC6[C@@]7(C)CC[C@H](O[C@@H]8OC[C@H](O)[C@H](O[C@@H]9O[C@H](CO)[C@@H](O)[C@H](O)[C@H]9O)[C@H]8O)[C@@](C)(CO)C7CC[C@@]6(C)[C@]4(C)CC5)[C@H](O)[C@@H](O)[C@@H]3O)O[C@@H]2CO)[C@H](O)[C@H](O)[C@H]1O", "note": "(stereo partly drawn)", "outcome": "inactive [at 9.29 µM]"},
      {"smiles": "O=C1CCC(=O)N(O)CCCCCNC(=O)CCC(=O)N(O)CCOCCNC(=O)CCC(=O)N(O)CCCCCN1", "activity change, negative = cytotoxicity": "1.95% [at 17.3 µM] (inactive)"},
      {"smiles": "O=C(O)C(O[C@@H]1O[C@H](CO[C@@H]2O[C@H](CO)[C@@H](O)[C@H](O)[C@H]2O)[C@@H](O)[C@H](O)[C@H]1O)c1ccccc1", "note": "(stereo partly drawn)", "outcome": "inactive [at 17.3 µM]"},
      {"smiles": "CC(C)[C@@](C)(O)[C@@H]1CN(c2nc(-c3[nH]nc4ncccc34)c(F)cc2Cl)CCN1", "Potency": "6.51 µM (active)"},
      {"smiles": "O=C(Nc1ccc(S(=O)(=O)C(F)(F)F)cc1)C1=CCN(c2ncccc2C(F)(F)F)CC1", "Potency": "14.6 µM (active)"},
      {"smiles": "CC1CCC2C(C(=O)O)=COC(O[C@@H]3O[C@H](CO)[C@@H](O)[C@H](O)[C@H]3O)C12", "note": "(stereo partly drawn)", "activity change, negative = cytotoxicity": "-12.9% (inactive)"},
      {"smiles": "Cc1ccc(-c2c(C(=O)CF)n(CCCO)c3ncnc(N)c23)cc1", "outcome": "inactive"},
      {"smiles": "N[C@@]1(C(=O)O)CC[C@H]2[C@H](C(=O)O)[C@H]21", "outcome": "inactive"},
      {"smiles": "O=C(c1ccccc1)c1ccc2nc(NC(=O)c3csc(C4CCN(c5ncnc6ccsc56)CC4)n3)[nH]c2c1", "Potency": "5.8 µM (active)"},
      {"smiles": "C=C1[C@H](OC(C)=O)[C@H]2[C@@H](OC(C)=O)[C@](C)(OC(C)=O)C[C@]2(OC(C)=O)C(=O)[C@H](C)/C=C/C(C)(C)C(=O)[C@H](OC(=O)C(C)CC)[C@H]1OC(C)=O", "note": "(stereo partly drawn)", "activity change, negative = cytotoxicity": "-14.6% [at 17.3 µM] (inactive)"},
      {"smiles": "CC12CCC(C(OC3OC(COC4OCC(O)(CO)C4O)C(O)C(O)C3O)C1)C(C)(C)O2", "note": "(stereo not drawn)", "outcome": "inactive [at 17.3 µM]"},
      {"smiles": "CN(C)C/C=C/C(=O)Nc1cc2c(Nc3ccc(F)c(Cl)c3)ncnc2cc1OC1CCOC1", "note": "(stereo not drawn)", "Potency": "14.6 µM (active)"},
      {"smiles": "CCC(C)C1NC(=O)C2CCCN2C(=O)C(NC(C)=O)C(C)OC(=O)C(Cc2ccc(OC)cc2)N(C)C(=O)C2CCCN2C(=O)C(C(C)C)NC1=O", "note": "(stereo not drawn) (Ac-TPIVP[NMeY](Me); ester 1-C; configuration not given here)", "activity change, negative = cytotoxicity": "-5% [at 17.3 µM] (inactive)"},
      {"smiles": "COc1cc2c(cc1OC)N1C(=O)C[C@]34C=CCN5CC[C@@H]2[C@@H](CC3)[C@]514", "activity change, negative = cytotoxicity": "0.578% (inactive)"},
      {"smiles": "COc1cc(-c2ncn(/C=C\\C(=O)OC(C)C)n2)cc(C(F)(F)F)c1", "Potency": "0.259 µM (active)"},
      {"smiles": "CCN(CC)Cc1ccc(C(=O)N(CCc2ccccc2OC)[C@@H]2CCNC2)cc1", "activity change, negative = cytotoxicity": "6.96% [at 17.3 µM] (inactive)"},
      {"smiles": "Cc1cc(C(=O)Nc2cccc(C(=O)Nc3cccc(C(F)(F)F)c3)c2)on1", "activity change, negative = cytotoxicity": "4.26% (inactive)"},
      {"smiles": "CCOCCn1nc(CC)c2nc(N3CCC(C(=O)O)CC3)nc(Nc3cc(C)ccn3)c21", "activity change, negative = cytotoxicity": "-25% (inactive)"},
      {"smiles": "COc1cc(C(=O)OC[C@@]2(O)CO[C@@H](O[C@H]3[C@H](Oc4ccc(C(=O)O)cc4OC)O[C@H](CO)[C@@H](O)[C@@H]3O)[C@@H]2O)ccc1O", "activity change, negative = cytotoxicity": "0.531% [at 17.3 µM] (inactive)"}
    ]}
  ]
}
